# From PubChem BioAssay
# Values without a mark were called inactive. Active and inactive are the calls of the source.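 How the source made its calls: active means mean inhibition above 46.5%, the solvent-only control mean plus 3 SD; inactive means the rest.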
# Biological target: Nuclear receptor coactivator 2 (Homo sapiens) (UniProt Q15596)
# Assay: inhibition of GAL4-SRC2 driven luciferase expression – cell-based, luminescence, HEK293, triplicate, confirmation (AID 652008);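 further: 0% = DMSO-treated cells and 100% = Gossypol at 36 µM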
# Settings: HEK293 GAL4-SRC2 luciferase reporter, at 8.9 µM, stronger effect = higher value
# Nuclear receptor coactivator 2 (Homo sapiens), sequence (Q15596 whole entry, looked up, the tested form may be a part): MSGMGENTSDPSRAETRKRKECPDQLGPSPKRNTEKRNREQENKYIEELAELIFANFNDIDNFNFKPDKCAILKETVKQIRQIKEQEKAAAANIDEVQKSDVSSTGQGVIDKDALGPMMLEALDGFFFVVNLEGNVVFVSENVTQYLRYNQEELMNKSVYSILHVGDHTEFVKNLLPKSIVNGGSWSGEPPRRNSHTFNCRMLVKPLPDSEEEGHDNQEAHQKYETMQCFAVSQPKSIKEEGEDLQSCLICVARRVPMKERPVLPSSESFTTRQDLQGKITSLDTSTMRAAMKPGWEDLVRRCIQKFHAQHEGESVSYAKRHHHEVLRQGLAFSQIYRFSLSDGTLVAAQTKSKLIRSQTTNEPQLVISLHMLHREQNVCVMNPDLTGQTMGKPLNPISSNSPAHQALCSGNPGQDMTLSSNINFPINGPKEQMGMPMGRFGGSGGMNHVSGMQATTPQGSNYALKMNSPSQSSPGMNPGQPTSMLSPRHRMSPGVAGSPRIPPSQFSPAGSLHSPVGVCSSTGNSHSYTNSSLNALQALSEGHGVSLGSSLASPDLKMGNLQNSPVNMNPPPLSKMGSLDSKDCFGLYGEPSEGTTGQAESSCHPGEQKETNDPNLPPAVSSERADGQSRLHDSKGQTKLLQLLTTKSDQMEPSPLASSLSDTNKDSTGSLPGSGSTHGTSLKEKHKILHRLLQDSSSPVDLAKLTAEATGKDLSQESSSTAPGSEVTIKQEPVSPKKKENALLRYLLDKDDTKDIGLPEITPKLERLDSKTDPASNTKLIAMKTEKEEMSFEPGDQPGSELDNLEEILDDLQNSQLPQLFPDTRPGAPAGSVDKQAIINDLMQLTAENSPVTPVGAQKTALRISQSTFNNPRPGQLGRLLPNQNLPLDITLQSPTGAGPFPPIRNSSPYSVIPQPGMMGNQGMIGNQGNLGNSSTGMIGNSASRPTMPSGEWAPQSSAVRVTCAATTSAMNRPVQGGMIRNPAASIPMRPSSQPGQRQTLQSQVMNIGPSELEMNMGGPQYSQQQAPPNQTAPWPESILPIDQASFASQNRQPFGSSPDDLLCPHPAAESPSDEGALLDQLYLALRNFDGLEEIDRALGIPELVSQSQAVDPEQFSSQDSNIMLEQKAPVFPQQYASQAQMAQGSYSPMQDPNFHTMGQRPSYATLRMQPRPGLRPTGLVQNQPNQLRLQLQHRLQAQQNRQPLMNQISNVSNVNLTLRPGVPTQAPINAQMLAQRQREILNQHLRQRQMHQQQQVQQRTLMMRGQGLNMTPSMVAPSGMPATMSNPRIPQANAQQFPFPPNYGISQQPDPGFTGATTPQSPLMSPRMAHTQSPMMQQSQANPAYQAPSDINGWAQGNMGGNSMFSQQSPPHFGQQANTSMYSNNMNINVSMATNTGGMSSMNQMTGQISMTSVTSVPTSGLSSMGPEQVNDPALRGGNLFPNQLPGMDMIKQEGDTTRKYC
row,SMILES,inhibition
1,CN(Cc1cccc(-c2cccnc2)c1)C(=O)Oc1ccc([N+](=O)[O-])cc1,49.7% (active)
2,Cc1ccccc1CN1Cc2cnnn2-c2ccccc2C1C#N (stereo not drawn),48.8% (active)
3,CC(=O)O[C@H]1C[C@@H]2OC3C=C(C)CCC3(C)[C@@]1(C)[C@@]21CO1 (stereo partly drawn),77.9% (active)
4,CCOP(=O)(OCC)c1cccc(OP(=O)(c2cccc([N+](=O)[O-])c2)c2cccc([N+](=O)[O-])c2)c1,-32.1%
5,C=C1C(=O)O[C@H]2C[C@@H](C)[C@@H]3C=CC(=O)[C@@]3(C)C[C@H]12,23%
6,Oc1ccc(-[n+]2c(-c3ccccc3)cc(-c3ccccc3)cc2-c2ccccc2)cc1,33.1%
7,CCN1CCN(S(=O)(=O)c2ccc(Cl)c(C(=O)Nc3ccc(C(=O)N(CC)CC)cc3)c2)CC1,2.66%
8,Nc1cccc(SC2CC(=O)N(c3ccc(Cl)cc3C(=O)c3ccccc3)C2=O)c1 (stereo not drawn),17.3%
9,COC1=C(C)C(=O)C2=C(C1=O)C(CO)N1C(C#N)C3CC4C(C1C2N1CCOC41)N3C (stereo not drawn),57% (active)
10,COc1ccc(S(=O)(=O)N2Cc3cnnn3-c3ccccc3C2C#N)cc1 (stereo not drawn),-21%
11,CCn1ccnc1CN1CCCC(C(=O)c2cccc(C(F)(F)F)c2)C1 (stereo not drawn),15.9%
12,COC1C(O)C(C)OC(OC2CCC3(C)C(CCC4C3C(O)CC3(C)C(C5=CC(=O)OC5)CCC43O)C2)C1O (stereo not drawn),22.7%
13,c1cncc(-c2ccc3n2Cc2cnnn2-c2ccccc2-3)c1,21.8%
14,NC(=O)c1c(Br)n(C2OC(CO)C(O)C2O)c2ncnc(N)c12 (stereo not drawn),35.3%
15,COC(=O)C1=C(c2ccc(-c3ccccc3)c(F)c2)C[C@@H]2CC[C@H]1N2C(=O)NCc1ccc(F)cc1,2.93%
16,CC(=O)OC1C(O)C(C)OC(OC2C(OC(=O)C3CCC4C(C3)OC3(CC(OC(=O)/C=C/c5ccccc5)C(C)CO3)C43CO3)OC(C)C(O)C2OC(C)=O)C1O (stereo not drawn),75.2% (active)
17,O=C1NC(=O)N(Cc2ccco2)C(=O)/C1=C/C=C/c1ccco1,-57.3%

row,SMILES,inhibition
1,Cc1nc2cc(-c3cccc(F)c3)nn2c(C)c1CCC(=O)N1CCC2(CC1)OCCO2,40%
2,COc1ccc2c3c1O[C@H]1C(=O)CC[C@H]4[C@@H](C2)N(C)CC[C@]314,-28.4%
3,COc1cc(CC(C)N)c(OC)cc1I (stereo not drawn),8.7%
4,Cc1ccc(N2C(=O)NC(=O)C(CCc3ccccn3)(Cc3ccc(F)cc3)C2=O)cc1 (stereo not drawn),7.3%
5,COC(=O)C1=C(C(=O)OC)C2c3ccccc3C1c1ccccc12,2.05%
6,C[C@@H]1C[C@@H]([C@H](O)CC2CC(=O)NC(=O)C2)C(=O)[C@@H](C)C1,59.3% (active)
7,CC(=O)OC1CC(OC2C(O)CC(OC3C(O)CC(OC4CCC5(C)C(CCC6C5CCC5(C)C(C7=CC(=O)OC7)CCC65O)C4)OC3C)OC2C)OC(C)C1OC1OC(CO)C(O)C(O)C1O (stereo not drawn),54.4% (active)
8,O=C(c1ccc(Cl)cc1)C1CCCN(Cc2cccc3ncccc23)C1 (stereo not drawn),-6.97%
9,CCOP(=O)(OCC)C1(O)C(=O)Nc2ccc(Br)cc21 (stereo not drawn),-5.26%
10,Cc1nc2cc(-c3ccc(Cl)cc3)nn2c(C)c1CCC(=O)N1CCC2(CC1)OCCO2,70.5% (active)
11,CCOC(=O)C1(CCc2ccccc2)CCN(Cc2cccc3cnccc23)CC1,9.69%
12,O=[N+]([O-])c1ccc(N2CCCC(C(F)(F)F)C2)c2ccncc12 (stereo not drawn),34.3%
13,CC(=O)OC(C)(C)/C=C/C(=O)C(C)(O)C1[C@H](O)C[C@@]2(C)C3CC=C4C(CC[C@@H](O)C4(C)C)[C@]3(CO)C(=O)C[C@]12C (stereo partly drawn),55.2% (active)
14,O=Cc1cn(Cc2ccc(F)cc2Cl)c2ccccc12,26.5%
15,FC(F)(F)c1ccccc1N1CC1c1ccncc1 (stereo not drawn),-11.4%
16,CN1C(=O)C[N+]([O-])=C(c2ccccc2)c2cc(Cl)ccc21,0.34%
